The values that follow come from PubChem BioAssay (NCATS).

Each structure is given as a SMILES string. Records with an inconclusive call do not appear. The source made the active and inactive calls. Unless noted, the call rests on the fitted dose curve; in most records, active means well fitted curve in the direction sought with a large enough effect; inconclusive means small, poorly fitted or top-dose-only effect, or another doubt; inactive means no such curve, though single readings can be large; an effect the other way counts as inactive or inconclusive.

The nature of experiment [1]: Secretion counterscreen for inhibitors of the SERCaMP assay screened against the NCATS CANVASS Library (AID 1347390). In outline:
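SH-SY5Y cells with constitutively secreted GLuc reporter, 1000 cells/well, treated 20 h at 37C with compounds at 0.001 - 77 uM final; secreted luciferase read as luminescence after coelenterazine; Brefeldin A as positive control.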
(Counterscreens check selectivity or assay interference.)

The nature of experiment [2]: qHTS for activators of Nrf2/ARE signaling pathway screened against the NCATS CANVASS Library (AID 1347391). In outline: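 ARE-bla HepG2 beta-lactamase reporter cells, 2000 cells/well, were preincubated 5 h, then exposed to compounds (11-point series) for 16 h at 37C. CCF4 fluorescence (ex 405, em 460/530 nm) after 2 h at room temperature.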
On the technique in general: qHTS replaces the single test concentration by a dilution series.

Experiment [3] can be described thus: qHTS for activators of dead-cell proteases activity screened against the NCATS CANVASS Library (AID 1347392). The procedure, abridged: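 HepG2 cells (2000/well) attached 18 h at 37C, then exposed 5 h to compounds (11-point qHTS). Dead-cell protease activity read as luminescence from cell-impermeant AAF-aminoluciferin substrate after 15 min at room temperature.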

Experiment [4] is described as follows: Vero-766 cells viability qHTS against the NCATS CANVASS Library: Counterscreen for Zika virus inhibition assay (AID 1347394). In outline: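 Vero 766 cells (1000/well), without Zika virus, were exposed to compounds for 72 h at 37C. Viability was measured by CellTiter Glo luminescence. Media-only wells served as 100% inhibition.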
Experiment [5] can be described thus: qHTS for inhibitors of Wild type Zika virus screened against the NCATS CANVASS Library (AID 1347396). In outline:
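Using ATP-based luminescence (CellTiter Glo), this screen scores rescue of Vero 766 cells from wild-type Zika killing at 72 h post-infection. Compounds are tested in a concentration series.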

Experiment [6] can be described thus: Redox Reaction Profiling qHTS: Assay Interference Panel against the NCATS CANVASS Library (AID 1347401). The procedure, abridged:
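Resazurin (5 uM) conversion to resorufin measured with 200 uM DTT in 50 mM HEPES pH 7.3, 50 mM NaCl. Compounds tested in 11-point qHTS series. Fluorescence (ex 525/em 598 nm) read before and after 15 min dark incubation.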

A short description of experiment [7]: qHTS for inhibitors of Rabies Virus screened against the NCATS CANVASS Library (AID 1347402; calls by dose curve).
The nature of experiment [8]: qHTS for inhibitors of ER calcium dysfunction: SERCaMP assay screened against the NCATS CANVASS Library (AID 1347393). Particulars: SH-SY5Y GLuc-SERCaMP (Gaussia luciferase released on ER calcium loss) secretion, thapsigargin, luminescence. The procedure, abridged: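 qHTS in SH-SY5Y reporter cells: 16 h compound pretreatment, 4 h thapsigargin, then secreted Gaussia luciferase measured by luminescence.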
Experiment [9] in a line: Viability qHTS for inhibitors of the SERCaMP assay screened against the NCATS CANVASS Library (AID 1347400). In outline: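 SH-SY5Y-GLuc SERCaMP MJH297-derived cells (1000 cells/well) were pre-incubated 4 h at 37C, then exposed to compounds for 48 h. Viability was read as CellTiter-Glo luminescence; bortezomib served as positive control.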
Experiment [10] can be described thus: Primary qHTS for Huh7 cytotoxicity: counterscreen for inhibitors of MERS-S pseudotyped particle cell entry (AID 1479147; calls by dose curve). Particulars: outcome: at 57.1 µM (top of the series) unless noted.
A short description of experiment [11]: Primary qHTS for inhibitors of MERS-S pseudo-typed particle cell entry (AID 1479149; calls by dose curve). The settings on record: outcome: at 57.1 µM (top of the series) unless noted.
Experiment [12] can be described thus: qHTS to identify inhibitors of the type 1 interferon - major histocompatibility complex class I in skeletal muscle: primary screen against the NCATS Mechanism Interrogation Plate v5.0 (MIPE) Libary (AID 1347411). In outline:
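Immortalized human C25cl48 myoblasts with HiBit knocked into endogenous HLA-B*08:01 were stimulated with 4.0 ng/ml IFN-beta and exposed to compounds (11-point 1:3 titration, top 46 uM final) for 24 hrs at 37 C; HiBiT lytic luminescence measured.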

Experiment [13] in a line: qHTS for inhibitors of adenylyl cyclases using a fission yeast platform: a pilot screen against the NCATS LOPAC library (AID 1347410). In outline: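 S. pombe CHP2027 (AC9-GNAS-PDE4D2) carrying PKA-repressed fbp1-GFP, incubated 18 h at 30C in EMM with LOPAC compounds at up to 57 uM. GFP gain-of-signal read by laser scanning cytometry; DMSO negative control.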
The nature of experiment [14]: Validation qHTS assay for inhibitors of Activation Induced Cytidine Deaminase (AID): UDG Counterscreen signal (AID 1347427). The procedure, abridged: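 Counterscreen read of UDG activity (2 U/mL, 4/3x) in the FRET deamination format with AID (1 uM, 4/3x), DJC20/DJC23 substrates (250 nM, 4x), 4 h at room temperature. NaOH stop, fluorescence at 560 ex/665 em.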
Experiment [15] addresses Single-stranded DNA cytosine deaminase (Homo sapiens) (UniProt Q9GZX7). As to the kind of experiment: Validation qHTS assay for inhibitors of Activation Induced Cytidine Deaminase (AID): AID signal (AID 1347429). In outline:
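AID and UDG were combined and compounds added at final up to 114 uM, then DJC20/DJC23 FRET substrate was added for 4 hr at room temperature. NaOH was then added for 30 min before fluorescence was read at 540/590 nm.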

Experiment [16] is described as follows: qHTS to identify inhibitors of the type 1 interferon - major histocompatibility complex class I in skeletal muscle: primary screen against the NCATS LOPAC collection (AID 1347405). The procedure, abridged:
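Immortalized human C25cl48 myoblasts with HiBiT knocked into endogenous HLA-B*08:01 were stimulated with 4.0 ng/ml IFN-beta and given compounds in a 7-point, 1:4.3 titration from 46 uM final; after 24 hrs, lytic HiBiT luminescence was read.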

Experiment [17] is described as follows: qHTS to identify inhibitors of the type 1 interferon - major histocompatibility complex class I in skeletal muscle: primary screen against the NCATS Pharmaceutical Collection (AID 1347407). In outline: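 Immortalized human myoblasts (C25cl48) with HiBiT knocked into endogenous HLA-B*08:01 were stimulated with 4.0 ng/ml IFN-beta and treated with compounds ([…] top 46 uM) for 24 hrs at 37 C. HiBiT lytic luminescence read.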

For experiment [18], the target named is Protein phosphatase 1D (Homo sapiens) (UniProt O15297). Put plainly: RapidFire Mass Spectrometry qHTS Assay for Modulators of WT P53-Induced Phosphatase 1 (WIP1) (AID 1347424). The procedure, abridged:
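WIP1 (10 nM final) was preincubated 1 h at room temperature with compounds in Tris-HCl pH 7.5, 30 mM MgCl2, TCEP, EGTA, BSA; 2 uM VEPPL-pS-QETFS phosphopeptide was added for 5 min, quenched with formic acid, and dephosphorylated product quantified by RapidFire MS.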

Single-stranded DNA cytosine deaminase (Homo sapiens), sequence (Q9GZX7 whole entry, looked up): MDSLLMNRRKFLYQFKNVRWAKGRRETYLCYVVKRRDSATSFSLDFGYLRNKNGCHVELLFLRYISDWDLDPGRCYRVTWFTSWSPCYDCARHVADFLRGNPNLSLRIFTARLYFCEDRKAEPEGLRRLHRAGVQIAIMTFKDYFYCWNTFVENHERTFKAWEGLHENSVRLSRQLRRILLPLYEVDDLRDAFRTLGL
Protein phosphatase 1D (Homo sapiens), sequence (O15297 whole entry, looked up): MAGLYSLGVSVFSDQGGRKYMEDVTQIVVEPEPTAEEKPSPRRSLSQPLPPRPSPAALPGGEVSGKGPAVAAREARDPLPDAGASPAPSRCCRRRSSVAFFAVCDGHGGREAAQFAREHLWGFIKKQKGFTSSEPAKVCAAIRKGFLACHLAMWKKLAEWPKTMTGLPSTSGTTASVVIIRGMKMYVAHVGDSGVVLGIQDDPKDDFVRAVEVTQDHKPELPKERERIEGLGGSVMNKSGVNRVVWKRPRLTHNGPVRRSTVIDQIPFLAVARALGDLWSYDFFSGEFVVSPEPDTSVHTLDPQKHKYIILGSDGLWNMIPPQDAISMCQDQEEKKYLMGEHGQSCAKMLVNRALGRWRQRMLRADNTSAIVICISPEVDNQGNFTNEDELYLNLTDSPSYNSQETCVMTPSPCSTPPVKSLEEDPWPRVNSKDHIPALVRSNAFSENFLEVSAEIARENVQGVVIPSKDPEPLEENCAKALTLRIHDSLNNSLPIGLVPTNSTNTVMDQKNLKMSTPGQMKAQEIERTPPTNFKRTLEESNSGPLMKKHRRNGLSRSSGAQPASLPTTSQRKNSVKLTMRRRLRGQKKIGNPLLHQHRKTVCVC

For `COc1ccc2[nH]cc(CCN)c2c1`, the compound was classed as inactive in [1], in experiment [2], in [3], in [4], in experiment [5] and in experiment [6]. In [7], the call was inactive.
In the case of `O=C1C[C@@H]2OCC=C3CN4CC[C@]56c7ccccc7N1[C@H]5[C@H]2[C@H]3C[C@H]46`, the call in [1], in [2], in experiment [3], in experiment [4], in [5] and in experiment [9] was inactive. Besides, the outcome in experiment [7], in experiment [10] and in [11] was inactive. In experiment [8], the Potency is 59.6 µM (active).
In the case of `CC(=O)c1c(O)c(C)c(O)c(Cc2c(O)c3c(c(C(=O)/C=C/c4ccccc4)c2O)OC(C)(C)C=C3)c1O`, the outcome in [12] was inactive.
As for `O=[N+]([O-])c1cc(O)c(O)c([N+](=O)[O-])c1`, in experiment [13], the compound was classed as inactive. The Potency entry in experiment [14] and in experiment [15] was “inactive” throughout.
As for `CC12NC(Cc3ccccc31)c1ccccc12` (stereo unspecified), the Potency result in [16], in [14] and in experiment [15] was “inactive” throughout. Also, in experiment [13], the result was inactive.
In the case of `Cc1o[nH]c(=O)c1CC(N)C(=O)O` (stereo unspecified), the Potency result in experiment [16], in experiment [14] and in experiment [15] was “inactive” in each case. For the same compound, the compound was classed as inactive in [13].
Turning to `C[CH2][Hg][S]c1ccccc1C(=O)O`, the call in [17] was inactive. Besides, the Potency in experiment [18] was 35.5 µM (active).
As to `Cc1sc2ccccc2c1CC1=NCCN1`, the Potency result in experiment [16], in [14] and in experiment [15] was “inactive” each time. For the same compound, the compound was classed as inactive in experiment [13].
In the case of `CN1CC[C@@]2(C)c3cc(O)ccc3N(C)C12` (stereo partly specified), the Potency result in [16] was “inactive”. The outcome in experiment [13] was inactive. In addition, the Potency in experiment [15] is 12.6 µM (active).
Consider `C[C@H](Cc1ccc2c(c1)OC(C(=O)O)(C(=O)O)O2)NC[C@H](O)c1cccc(Cl)c1`, for which the Potency entry in experiment [16], in [14] and in [15] was “inactive” in each case. The compound was called inactive in experiment [13].
For the compound `CCN1C[C@@]2(COC)C3[C@@H](OC)C4[C@@H]1C3([C@@H]1C[C@]3(O)[C@H](OC(=O)c5ccccc5)[C@@H]1[C@]4(OC(C)=O)[C@@H](O)[C@@H]3OC)[C@H](OC)C[C@H]2O`, the Potency entry in experiment [16], in [14] and in [15] was “inactive” each time. Moreover, the compound was called inactive in experiment [13].
For the compound `NCCc1ccc(S(=O)(=O)F)cc1`, the Potency result in experiment [16], in [14] and in experiment [15] was “inactive” throughout. Also, the call in [13] was inactive.
In the case of `CC1(C(=O)O)C2CCC(O2)C1(C)C(=O)O` (stereo unspecified), in experiment [16], the Potency is 12.6 µM (active). Moreover, in experiment [13], the outcome was inactive. For the same compound, the Potency result in experiment [14] and in experiment [15] was “inactive” each time.
Take `CCn1cnc2c(Nc3cccc(Cl)c3)nc(N[C@@H]3CCCC[C@@H]3N)nc21`: in [16], the Potency is 2.51 µM (active). Besides, the result in [13] was inactive. Also, the Potency result in experiment [14] and in experiment [15] was “inactive” throughout.
For `O=[N+]([O-])/C=C/c1ccc2c(c1)OCO2`, in experiment [16], the Potency is 7.08 µM (active). In addition, in [13], the compound was classed as inactive. Further, the Potency result in experiment [14] and in experiment [15] was “inactive” throughout.
As for `CN1CCC[C@@H]1Cc1c[nH]c2ccc(Nc3ncccc3[N+](=O)[O-])cc12`, in experiment [13], the compound was classed as inactive.
Regarding `CN(N=O)c1cc(O)ccc1O`, in experiment [13], the compound was called inactive. Further, the Potency entry in experiment [14] and in [15] was “inactive” throughout.
